“And” between values parts separate entries of the source, which are not always exact repeats. Identical values can stand only once. The campaign covered roughly 16,000 compounds. About 5,700 (36%) were called active. About 24% were inconclusive and are not listed. Some of the results follow. A number with no mark means an inactive call. Calls follow the shape of the dose curve; as a rule, active = well fitted curve in the direction sought with a large enough effect; inconclusive = small, poorly fitted or top-dose-only effect, or effect the other way; inactive = no such curve, though single readings can be large or run the other way.
These compounds were tested against Cytochrome P450 1A2 (Homo sapiens) (UniProt P05177) (assay: Cytochrome panel assay with activity outcomes). Conditions: recombinant CYP, pro-luciferin dealkylation, luminescence, p450-cyp1a2; series mostly up to 57.1 µM.
% is scaled to controls: 0 for no effect and ±100 for the full control effect.

Chain of Cytochrome P450 1A2 (Homo sapiens) (P05177 whole entry, looked up): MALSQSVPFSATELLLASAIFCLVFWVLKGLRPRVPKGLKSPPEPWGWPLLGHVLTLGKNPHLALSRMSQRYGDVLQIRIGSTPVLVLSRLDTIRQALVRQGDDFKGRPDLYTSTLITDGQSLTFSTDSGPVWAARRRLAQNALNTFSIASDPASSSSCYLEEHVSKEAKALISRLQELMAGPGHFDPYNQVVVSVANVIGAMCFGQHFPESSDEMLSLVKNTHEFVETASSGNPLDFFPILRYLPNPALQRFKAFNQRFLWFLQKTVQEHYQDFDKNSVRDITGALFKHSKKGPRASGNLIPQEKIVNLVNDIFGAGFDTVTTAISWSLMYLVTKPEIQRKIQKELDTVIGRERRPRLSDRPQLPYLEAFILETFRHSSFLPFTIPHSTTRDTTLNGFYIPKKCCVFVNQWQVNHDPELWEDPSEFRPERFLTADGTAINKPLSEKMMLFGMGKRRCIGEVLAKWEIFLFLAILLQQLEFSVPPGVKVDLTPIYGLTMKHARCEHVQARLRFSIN

SMILES	activity, negative = inhibition	AC50
O[C@H](C[C@@H]1CCCCN1)c1ccc2c(c1)oc1ccccc12	-10.4% [at 2.29 µM]	–
CCn1ccc(C(=O)NC2=C(C#N)CCC2)n1	–	6310 nM (active)
Cn1c(=O)c(-c2cc(F)cc(F)c2)nc2cncnc21	–	631 nM (active)
CC(C)CC(=O)N1CCN(Cc2cccc(F)c2)CC1	–	inactive
C[C@@H]1O[C@@H](O)[C@@H](O)[C@H](O)[C@H]1O	-2.48% [at 11.4 µM]	–
CN1C(=O)C[C@H](c2ccccc2)C1=O	–	inactive
CC(/C=C/c1ccccc1)=N/NC(=O)CNC(=O)c1ccc2c(c1)OCO2	–	2240 nM (active)
CCCCc1cc(=O)oc2cc(OCC(=O)N(CC)CC)ccc12	–	12600 nM (active)
Cc1cnc(CNc2ncnc3ccc(-c4ccccc4C)cc23)cn1	–	6310 nM (active)
Nc1ccc(N=Nc2c(S(=O)(=O)O)cc3ccccc3c2S(=O)(=O)O)cc1	-20.9% [at 2.29 µM]	–
CCCC(=O)Nc1ccc(C(=O)Nc2cc(C(F)(F)F)ccc2Cl)cc1	–	inactive
O=S(=O)(c1ccc(F)cc1)n1ccc(-c2cnc(-c3ccccc3)s2)n1	–	2240 nM (active)
O=C(c1ccco1)N1CCC[C@@]2(CCN(Cc3ccccc3)C2)C1	–	inactive
C[N+]1(C)CCc2cc3c(cc2[C@@H]1[C@@H]1C(=O)Oc2c1ccc1c2OCO1)OCO3	–	1260 nM (active)
CCCn1nc2cc(C(=O)NC3CCCc4ccccc43)ccc2c1OCC (stereo unspecified)	–	inactive
CN(Cc1ccco1)c1ncncc1-c1cccnc1	–	5010 nM (active)
CO[C@]1(NC(=O)[C@H](C(=O)O)c2ccc(O)cc2)C(=O)N2C(C(=O)O)=C(CSc3nnnn3C)CO[C@H]21	–	inactive
CCOC(=O)CCN1C(=O)[C@H]2[C@H]3[C@H](O)[C@H](O)C/C(=N/OCc4ccccc4)[C@@H]3CC[C@@H]2C1=O	4.94% [at 11.4 µM]	–
CC(C)(N=NC(C)(C)C1=NCCN1)C1=NCCN1	-3.55% [at 11.4 µM]	–
N#Cc1cccc(-c2nc3cnc(N4CCNCC4)nc3n(C3CC3)c2=O)c1	–	5010 nM (active)
CCc1cccc2c3c([nH]c12)[C@@](CC)(CC(=O)O)OCC3	–	inactive
CCC(C)Nc1c([N+](=O)[O-])cc(C)cc1[N+](=O)[O-] (stereo unspecified)	–	1780 nM (active)
COc1ccc(NC(=O)NCc2cccn2C)c(OC)c1	–	15800 nM (active)
Cn1c(=O)c2c3c(sc2n2cnnc12)CCC3	–	8910 nM (active)
CCc1nnc(NS(=O)(=O)c2ccc(N=Cc3c(C)[nH]n(-c4ccc(C)cc4)c3=O)cc2)s1	–	inactive
COc1ccc(OC)c2c(=S)c3ccccc3[nH]c12	–	63.1 nM (active)

SMILES	activity, negative = inhibition	AC50
Cc1cc(C)c(NC(=O)NC(=O)c2ccc(F)cc2)c(C)n1	–	inactive
COCCNc1nc(-c2ccccc2Cl)nc2ccccc12	–	126 nM (active)
CCn1cc(C(=O)N/N=C(/C)c2ccc(F)cc2)c(=O)c2cc(F)c(N3CCCC3)cc21	–	inactive
COCCn1c(=O)c(CCc2ccccc2)nc2cnc(OC)nc21	–	10000 nM (active)
CNc1nc(-c2ccccc2Cl)nc2ccccc12	–	126 nM (active)
CCCC[C@@H]1C[C@H]1C(NC(=O)c1ccco1)c1ccccc1 (stereo partly specified)	–	2000 nM (active)
CCc1ccc(N(C(=O)c2snc(C(N)=O)c2N)C(C(=O)NCCC(C)C)c2c[nH]c3ccccc23)cc1 (stereo unspecified)	–	inactive
CC(C)OC(=O)C(CC(=O)O)N1CCOCC1 (stereo unspecified)	–	inactive
COC(=O)N1CCC2(CCCN(Cc3nccs3)C2)CC1	–	inactive
O=S(=O)(O)c1ccc2cc(N=Nc3cc(S(=O)(=O)O)c4cccnc4c3O)ccc2c1	-18.8% [at 2.29 µM]	–
COc1cccc(NC(=O)c2oc3ccccc3c2NC(C)=O)c1	–	2510 nM (active)
C[C@]1(C2CCCC2)Cc2cc(OCC(=O)O)c(Cl)c(Cl)c2C1=O	–	inactive
CC(=O)NCCNc1nc(-c2ccc3c(c2)OCO3)nc2ccccc12	–	2510 nM (active)
COc1ccc(-c2cc(C(F)(F)F)nc(SCc3cccc(C(=O)O)c3)n2)cc1	–	7080 nM (active)
CCC(=O)Nc1ccc(C(=O)NNC(=O)c2cccs2)cc1	–	inactive
COc1c2occc2c(OC)c2c(=O)cc(C)oc12	–	20 nM (active)
N#Cc1cccc(-c2nc3cnc(N4CCOCC4)nc3n(C3CC3)c2=O)c1	–	2510 nM (active)
C[C@@H]1CCC[C@H](C)N1NC(=O)c1ccc(Cl)c(S(N)(=O)=O)c1	–	inactive
Cc1cc(C)cc(N(C(=O)Cc2cccs2)C(C(=O)NC2CCCCC2)c2ccccn2)c1 (stereo unspecified)	–	inactive
CC(C)(Oc1ccc(CCNC(=O)c2ccc(Cl)cc2)cc1)C(=O)O	–	inactive
Cc1ccc(S(=O)(=O)NCC(=O)N(CC(=O)NCc2ccco2)Cc2cccs2)cc1	–	inactive
C[C@H](O/N=C1/[C@H]2O[C@@H]2[C@@H](O)[C@H]2[C@H]1CCn1c(=O)n(-c3ccccc3)c(=O)n12)c1cn([C@H](CO)Cc2ccccc2)nn1	-6.4% [at 11.4 µM] and 3.91% [at 11.4 µM]	–
NCCNC(=S)S	-13.2% [at 2.29 µM]	–
CC(=C/c1ccccc1)/C=N/n1cnnc1	–	2000 nM (active)
CN(C)c1nc(-c2cccc(NS(C)(=O)=O)c2)nc2ccccc12	–	501 nM (active)
